Here are results for 24 molecules from PubChem BioAssay.

A word on the inhibition: it is the percentage by which the read-out fell short of the control.

A number with no mark means an inactive call. No rule for the calls is given here.

For this assay, the target named is Pantothenate synthetase (Mycobacterium tuberculosis (strain ATCC 25618 / H37Rv)) (UniProt P9WIL5). Nature of the assay: Recombinant Mtb pantothenate synthetase (PanC) inhibitors, coupled enzyme, confirmatory (AID 375).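 Also: 0% = full reaction with vehicle and 100% = no enzyme background.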 To be noted: coupled enzyme assay; at 10 µM, active compounds read high.
Sequence of Pantothenate synthetase (Mycobacterium tuberculosis (strain ATCC 25618 / H37Rv)) (P9WIL5 whole entry, looked up): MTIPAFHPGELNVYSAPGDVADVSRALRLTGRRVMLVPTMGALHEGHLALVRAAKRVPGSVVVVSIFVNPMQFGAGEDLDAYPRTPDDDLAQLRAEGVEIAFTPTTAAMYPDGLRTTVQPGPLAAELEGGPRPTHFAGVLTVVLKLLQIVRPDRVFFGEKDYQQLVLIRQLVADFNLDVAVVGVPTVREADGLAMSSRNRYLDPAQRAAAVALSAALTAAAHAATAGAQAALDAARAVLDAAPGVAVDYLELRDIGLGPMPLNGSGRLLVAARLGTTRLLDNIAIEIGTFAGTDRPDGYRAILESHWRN
In the case of `CCN(C(=O)c1cn(C)c(=O)c2cc(OC)c(OC)cc12)c1ccccc1C`, the inhibition was 6%.

With `COc1ccc(CCN2CCC(Nc3nc4ccccc4n3Cc3ccc(F)cc3)CC2)cc1`, the inhibition was 2%.

Take `CCCc1cc(C(=O)Nc2sc3c(c2C#N)CCC3)no1`: the inhibition was 7%.

Consider `COc1ccc(OC)c(C2=Nn3c(nnc3C3CCCCC3)SC2)c1`, for which the inhibition was 0%.

With `CC(=O)N1CCc2c(sc(NC(=O)c3ccc(S(=O)(=O)N(C)C)cc3)c2C#N)C1`, the inhibition is 0%.

In the case of `CC(C)Cc1nnc(NC(=O)CCC(=O)N2CCOCC2)s1`, the inhibition is 0%.

Consider `Cc1ccc(-c2nc3cc(N)ccc3o2)cc1`, for which the inhibition was 0%.

For the molecule `Cc1sc2nc(SCC(=O)N3CCN(CCO)CC3)n(-c3ccccc3)c(=O)c2c1C`, the inhibition is 6%.

Turning to `Cn1c(=O)c2ccccc2n(Cc2ccccc2F)c1=O`, the inhibition is 0%.

Regarding `CC1=C(C(=O)OC2CCCC2)C(c2ccc(C)o2)C2=C(CC(c3cccs3)CC2=O)N1` (centres undefined), the inhibition is 0%.

On to `COc1ccc(C2N(C(=O)c3ccccc3)CCN2C(=O)c2ccccc2)cc1`, for which the inhibition was 0%.

With `O=C(NCCc1ccccc1)C1CCCN(S(=O)(=O)c2cccs2)C1` (centres undefined), the inhibition is 9%.

In the case of `CC(C)=CC(=O)OCC(=O)NC(=O)NC(C)(C)C`, the inhibition was 0%.

Consider `COc1ccccc1Nc1nc(N)nc(CN2CCN(c3ccccc3F)CC2)n1`, for which the inhibition was 0%.

Consider `O=C(CN1CCN(C2CCCCC2)CC1)Nc1ccccc1-c1ccccc1`, for which the inhibition was 6%.

For the molecule `CCOC(=O)Nc1ccc2c(CN3C(=O)NC4(CCCC4)C3=O)cc(=O)oc2c1`, the inhibition is 2%.

Consider `COc1cc(CNc2ccc(N3CCOCC3)c(C(=O)O)c2)ccc1OCC(N)=O`, for which the inhibition is 1%.

`COc1cc(NC(=O)CC(C)C)ccc1NC(=O)c1ccco1`: the inhibition is 1%.

As for `COc1cccc(Cn2c(OCC3CCCO3)nc3c2c(=O)n(C)c(=O)n3C)c1` (centres undefined), the inhibition is 3%.

`CCOC(=O)c1ccc(NC(=O)Cn2cc3c(n2)CCC(C)C3)cc1` (centres undefined): the inhibition was 8%.

With `CCOC(=O)N1CCN(c2c(NCCCOC(C)C)c(=O)c2=O)CC1`, the inhibition is 4%.

With `COc1ccccc1N=Cc1nc(-c2ccccc2)oc1OC(C)=O`, the inhibition is 0%.

For `O=C(COC(=O)C1=COCCO1)Nc1ccccc1Oc1ccccc1`, the inhibition was 1%.

Take `CCCCCn1c(=O)[nH]c2cc(C(=O)NCCN3CCOCC3)ccc2c1=O`: the inhibition is 1%.
